Assay results taken from ChEMBL document CHEMBL3988442, “University of Dundee, Small-Polar-MMV Screening Library” (2021).
The whole screen tested about 38,000 compounds, of which about 1,200 (3.2%) showed an effect of 50% or more. The median lay at about -58%. For the sample, strong results were picked, then their nearest neighbours and some compounds at random.

tested on: Plasmodium falciparum; assay: Calibr Malaria Delayed Death Assay SOP; type: functional, organism-based; design: scale not given: in the data most compounds retested in dose-response had high values; details: concentration 4.99e-06 (unit not given; other assays of the set use mol/L)

Going from `Cc1ccc(OCCCC(=O)NC(C)c2nnc3n2CCC3)cc1` (configuration not stated) to `COc1ccc(C(=O)c2cnc(C(C)C)n2C)cc1`, the “Percent Effect” value falls from -64.5% to -137.4%.

Compared with `O=C1CCC(=O)N1CCn1nnc(-c2ccc(Br)cc2)n1`, `CC(=O)c1ccc(-n2c(C)cn(CCS(C)(=O)=O)c2=O)cc1` is higher in “Percent Effect” value: -91.28% for the first, 3.074% for the second.

Compared with `CCS(=O)(=O)N1CCN(Cc2cccnc2)c2nc(C)ccc2C1.O=C(O)C(F)(F)F.O=C(O)C(F)(F)F`, `COc1ccc(CN2C[C@@H]3COC[C@H](N4CCN(C)CC4)[C@@H]3C2)cc1.O=C(O)C(F)(F)F.O=C(O)C(F)(F)F.O=C(O)C(F)(F)F` is higher in “Percent Effect” value: 2.753% for the first, 39.43% for the second.

First: CN1CCN(CCCOc2ccccc2CN2C[C@H]3CC[C@H]2C3)CC1
Second: CN1CCN(Cc2ccccc2Oc2nccc3occc23)CC1
The “Percent Effect” value of the first is lower: 15.78% for the first, 77.3% for the second.

First: c1ccc(Oc2nccc3occc23)c(CN2CCCCC2)c1
Second: COc1ccc(Oc2nccc3occc23)cc1CN1CCCC1
The “Percent Effect” value of the first is higher: 71.51% for the first, 59.92% for the second.

Going from `CN1CCN(Cc2c(-c3ccco3)[nH]c3ncccc23)CC1` to `CCCc1nnc(N2CCN(Cc3ccccc3OC)CC2)o1`, the “Percent Effect” value falls from -17.66% to -122.5%.

Going from `COc1ccc(Oc2cccc(C#N)n2)cc1CN1CCCC1` to `COc1ccc(Oc2ccc(C(F)(F)F)cn2)cc1CN1CCCC1`, the “Percent Effect” value rises from -26.21% to 49.66%.

Compared with `O=S1(=O)CCCN(Cc2ccccc2OCC(F)(F)F)CC1`, `Cc1ccccc1CN1CC[C@H]2C[C@H](C(=O)N(C)C)O[C@H]2C1.O=C(O)C(F)(F)F` is lower in “Percent Effect” value: -23.25% for the first, -65.63% for the second.

Going from `O=C(c1ccc(Cn2cccc2)cc1)N1CCN(CCO)CC1` to `Cc1cnn(C2CCCN(C(=O)c3ccc(-n4ccnc4)cc3)C2)c1` (configuration not stated), the “Percent Effect” value falls from -124.1% to -131.1%.

First: CCC(Nc1cccc(Oc2ccccn2)c1)C(N)=O (configuration not stated)
Second: COc1ccnc(NC(Cc2ccccc2)C(N)=O)n1 (configuration not stated)
The “Percent Effect” value of the first is higher: -89.12% for the first, -102.6% for the second.

Going from `Cc1noc(C)c1C(=O)N1CCSc2ccc(Cl)cc21` to `Cc1ccc(-n2ncc3c2CCCC3N)cc1C` (configuration not stated), the “Percent Effect” value rises from -64.97% to 5.746%.

First: CN1CCN([C@H]2COC[C@@H]3CN(Cc4cccnc4)C[C@@H]32)CC1
Second: COc1ccc(CN2C[C@@H]3COC[C@@H](N4CCN(C)CC4)[C@@H]3C2)cc1.O=C(O)C(F)(F)F.O=C(O)C(F)(F)F.O=C(O)C(F)(F)F
The “Percent Effect” value of the first is lower: -16.78% for the first, 72.48% for the second.

First: CN(C)[C@H]1COC[C@@H]2CN(Cc3ccc4c(c3)OCO4)C[C@@H]21.O=C(O)C(F)(F)F.O=C(O)C(F)(F)F
Second: O=C(O)C(F)(F)F.O=C(O)C(F)(F)F.c1cc2c(cc1CN1C[C@@H]3COC[C@@H](N4CCCC4)[C@@H]3C1)OCO2
The “Percent Effect” value of the first is lower: 25.51% for the first, 41.71% for the second.

Compared with `COc1ccc(CN2C[C@@H]3COC[C@@H](CC(=O)N4CCCC4)[C@@H]3C2)cc1.O=C(O)C(F)(F)F`, `Cc1cc(C)cc(CN2C[C@H]3COC[C@H](N4CCN(C)CC4)[C@H]3C2)c1.O=C(O)C(F)(F)F.O=C(O)C(F)(F)F.O=C(O)C(F)(F)F` is higher in “Percent Effect” value: -28.59% for the first, 93.63% for the second.

First: CCN(CC)[C@H]1COC[C@@H]2CN(Cc3cnn(C)c3)C[C@@H]21
Second: c1ncn(CC2CCCN(Cc3noc(C4CC4)n3)C2)n1 (configuration not stated)
The “Percent Effect” value of the first is higher: -7.149% for the first, -140.8% for the second.

Going from `CCOC(=O)[C@H]1[C@@H](O)C(=O)N(C)C12CCN(C(=O)CC(C)(C)C)CC2` to `CC(C)[C@]1(O)CN(C(=O)C2(Cn3cccn3)CC2)C[C@H]1C`, the “Percent Effect” value rises from -173.1% to -13.49%.

First: Cc1nn2cccnc2c1C(=O)N1CCCC(n2cccn2)C1 (configuration not stated)
Second: O=C(Nc1ccc(-n2cccn2)cc1)N1CCC(O)C1 (configuration not stated)
The “Percent Effect” value of the first is higher: -26.13% for the first, -73.59% for the second.

Going from `COc1ccc2nnc(CCC(=O)Nc3nc4c(s3)CCCCC4)n2n1` to `COC[C@@]12CCO[C@@H]1CCN(C(=O)CCc1ccccc1Cl)C2`, the “Percent Effect” value falls from -7.858% to -39.1%.

Going from `CNC(=O)[C@H]1C[C@@H]2CN(C(=O)NCCc3ccccc3)C[C@H]1O2` to `Cc1ccccc1C1(C(=O)NCCN2CCCC2)CCOCC1`, the “Percent Effect” value rises from -57.69% to -7.598%.

Compared with `Cc1n[nH]cc1CNC(=O)Nc1cccc(OCC(F)(F)F)c1`, `Cc1n[nH]cc1CNCc1cccc(OCC(F)(F)F)c1.Cl` is higher in “Percent Effect” value: -36.62% for the first, 56.25% for the second.

Going from `Cc1n[nH]cc1CNCc1ccnc(OCC(F)(F)F)c1.Cl` to `Cc1ccc(CNCC2Cn3nncc3CO2)s1` (configuration not stated), the “Percent Effect” value falls from -70.94% to -76.38%.

Going from `O=C1CCNc2ccccc2CN1Cc1ccco1` to `O[C@H]1[C@H](NCCc2ccccn2)c2ccccc2C12CCNCC2`, the “Percent Effect” value rises from -58.24% to -35.06%.

Compared with `CCc1nc(Nc2cccc(C(=O)NC)c2)c2c(n1)c(C)nn2CC`, `Cc1ccc(CCN[C@@H]2c3ccccc3C3(CCNCC3)[C@H]2O)s1` is higher in “Percent Effect” value: -106.8% for the first, 87.27% for the second.

Compared with `COc1ccccc1C1(C(=O)NCCN2CCOCC2)CCOCC1`, `COc1ccccc1CCN[C@@H]1c2ccccc2C2(CCNCC2)[C@H]1O` is higher in “Percent Effect” value: -173.3% for the first, 81.73% for the second.

First: CN(Cc1cncnc1)[C@H]1CN(C(=O)c2ccc[nH]2)[C@@H]2CCCO[C@@H]21
Second: Fc1ccccc1OCCN1CCCCC1Cn1cncn1 (configuration not stated)
The “Percent Effect” value of the first is higher: -58.36% for the first, -107.8% for the second.

Compared with `CC(c1ccc(F)cc1F)N1CCN(CCC(=O)NC(N)=O)CC1` (configuration not stated), `CC(c1ccc(F)cc1F)N1CCN(CCC(=O)O)CC1.Cl` (configuration not stated) is lower in “Percent Effect” value: 63.51% for the first, -12.88% for the second.

First: CC(c1ccc(F)cc1F)N1CCN(CCN2CCCC2=O)CC1 (configuration not stated)
Second: O=C(O)C(F)(F)F.O=C(O)C(F)(F)F.c1nc(CNC2CCOCC2)c2n1CCCN(CC1CC1)C2
The “Percent Effect” value of the first is higher: -15.63% for the first, -115.6% for the second.

Compared with `O[C@H]1[C@H](NCCc2cnccn2)c2ccccc2C12CCNCC2`, `O[C@H]1[C@H](NCCSc2ccccn2)c2ccccc2C12CCNCC2` is higher in “Percent Effect” value: -10.61% for the first, 23.57% for the second.

In the case of `COCCN(C)[C@@H]1c2ccccc2C2(CCNCC2)[C@H]1O`, the “Percent Effect” value is reported as -111.9%.
